# Measurements as given in the supplement of paper PMC11732987, “Enantioselective OTUD7B fragment discovery through chemoproteomics screening and high-throughput optimisation” (Communications Chemistry, 2025).
# A number with no mark means an inactive call.
# How the values were obtained:
# Experiment in all cases: log2 ratio of Biotin-Ahx-Ub-VS probe labelling (fragment/DMSO); higher = less target engagement (more negative = stronger competition), active = hit call of the paper (q ≤ 0.05, log2 ratio ≤ -1)
# Conditions in all cases: compound concentration: 200 uM; treatment time: 3 h
# [1] = target: T1, ALG13 (UniProt Q9NP73)
# T1 sequence (whole entry): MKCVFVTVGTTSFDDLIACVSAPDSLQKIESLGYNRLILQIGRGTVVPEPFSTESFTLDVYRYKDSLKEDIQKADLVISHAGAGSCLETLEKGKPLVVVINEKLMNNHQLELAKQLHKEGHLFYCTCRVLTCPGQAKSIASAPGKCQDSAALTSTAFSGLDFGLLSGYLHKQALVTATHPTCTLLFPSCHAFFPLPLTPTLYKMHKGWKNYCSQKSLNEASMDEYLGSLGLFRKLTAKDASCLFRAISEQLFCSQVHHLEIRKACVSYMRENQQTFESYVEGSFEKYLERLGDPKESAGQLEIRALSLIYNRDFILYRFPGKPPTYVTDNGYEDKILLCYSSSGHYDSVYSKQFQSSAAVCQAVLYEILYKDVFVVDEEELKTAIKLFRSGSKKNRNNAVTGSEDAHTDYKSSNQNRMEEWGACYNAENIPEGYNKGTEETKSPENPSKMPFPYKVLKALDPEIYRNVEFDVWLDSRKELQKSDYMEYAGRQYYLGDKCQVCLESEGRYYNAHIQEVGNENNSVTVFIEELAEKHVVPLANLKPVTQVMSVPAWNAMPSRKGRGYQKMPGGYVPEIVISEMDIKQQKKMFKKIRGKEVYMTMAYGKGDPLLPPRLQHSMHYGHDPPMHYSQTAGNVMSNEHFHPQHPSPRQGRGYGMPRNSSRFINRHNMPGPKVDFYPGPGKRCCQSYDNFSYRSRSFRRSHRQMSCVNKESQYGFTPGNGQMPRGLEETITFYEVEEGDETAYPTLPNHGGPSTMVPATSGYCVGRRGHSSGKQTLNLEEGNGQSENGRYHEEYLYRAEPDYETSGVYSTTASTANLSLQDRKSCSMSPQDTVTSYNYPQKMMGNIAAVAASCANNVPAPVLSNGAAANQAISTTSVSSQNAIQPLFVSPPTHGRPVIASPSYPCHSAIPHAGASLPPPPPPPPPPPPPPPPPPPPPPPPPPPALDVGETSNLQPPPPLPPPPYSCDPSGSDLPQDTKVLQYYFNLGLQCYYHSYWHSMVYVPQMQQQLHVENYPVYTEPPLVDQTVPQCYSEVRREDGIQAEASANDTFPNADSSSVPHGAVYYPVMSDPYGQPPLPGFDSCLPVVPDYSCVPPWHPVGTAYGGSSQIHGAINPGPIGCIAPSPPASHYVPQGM
# How it was run: (§1)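 Triplicate samples of HEK293T lysate, 495 µg each, received fragment at 200 µM or vehicle for 3 h, followed by Biotin-Ahx-Ub-VS (0.5 µM final) for 1 h. After NeutrAvidin enrichment of labelled DUBs and LysC/trypsin digestion, peptides were run by diaPASEF LC-MS/MS. The values are average log2 fragment/vehicle ratios from global-median-normalised Spectronaut label-free quantities, tested by unpaired t-test on proteins having ≥2 unique peptides.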
# [2] = target: ATXN3 (UniProt P54252)
# How it was run: as §1
# [3] = target: T2, BAP1 (UniProt Q92560)
# T2 sequence (whole entry): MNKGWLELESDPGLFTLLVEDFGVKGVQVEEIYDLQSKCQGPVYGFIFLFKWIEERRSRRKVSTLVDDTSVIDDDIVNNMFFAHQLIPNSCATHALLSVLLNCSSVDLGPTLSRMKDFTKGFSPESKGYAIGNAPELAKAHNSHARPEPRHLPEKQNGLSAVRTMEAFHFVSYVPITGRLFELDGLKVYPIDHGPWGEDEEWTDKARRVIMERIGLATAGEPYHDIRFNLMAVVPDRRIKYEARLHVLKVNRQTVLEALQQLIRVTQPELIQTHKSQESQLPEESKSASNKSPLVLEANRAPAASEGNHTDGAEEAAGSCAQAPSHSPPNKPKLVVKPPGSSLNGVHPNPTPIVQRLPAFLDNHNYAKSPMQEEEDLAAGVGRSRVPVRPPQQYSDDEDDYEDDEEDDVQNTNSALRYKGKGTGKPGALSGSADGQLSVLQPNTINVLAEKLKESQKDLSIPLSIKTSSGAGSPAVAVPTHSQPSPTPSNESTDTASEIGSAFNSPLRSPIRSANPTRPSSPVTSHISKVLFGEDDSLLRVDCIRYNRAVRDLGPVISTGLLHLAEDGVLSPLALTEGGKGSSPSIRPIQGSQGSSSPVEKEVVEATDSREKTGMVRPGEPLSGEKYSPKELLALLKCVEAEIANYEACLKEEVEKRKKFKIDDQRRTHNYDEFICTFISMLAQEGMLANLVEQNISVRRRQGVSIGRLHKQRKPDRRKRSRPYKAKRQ
# How it was run: as §1
# [4] = target: EIF3F (UniProt O00303)
# How it was run: as §1
# [5] = target: EIF3H (UniProt O15372)
# How it was run: as §1
# [6] = target: T3, FAM105A (UniProt Q9NUU6)
# T3 sequence (whole entry): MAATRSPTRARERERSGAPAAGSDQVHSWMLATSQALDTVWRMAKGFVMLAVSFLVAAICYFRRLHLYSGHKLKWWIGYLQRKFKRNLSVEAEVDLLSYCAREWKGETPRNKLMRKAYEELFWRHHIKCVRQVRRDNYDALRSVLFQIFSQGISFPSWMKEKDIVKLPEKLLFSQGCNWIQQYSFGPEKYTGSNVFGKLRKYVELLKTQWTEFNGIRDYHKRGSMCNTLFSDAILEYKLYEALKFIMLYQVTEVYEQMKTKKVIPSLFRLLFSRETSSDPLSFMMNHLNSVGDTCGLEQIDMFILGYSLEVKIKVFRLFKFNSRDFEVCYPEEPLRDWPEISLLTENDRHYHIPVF
# How it was run: as §1
# [7] = target: OTUB1 (UniProt Q96FW1)
# How it was run: as §1
# [8] = target: T4, OTUD4 (UniProt Q01804)
# T4 sequence (whole entry): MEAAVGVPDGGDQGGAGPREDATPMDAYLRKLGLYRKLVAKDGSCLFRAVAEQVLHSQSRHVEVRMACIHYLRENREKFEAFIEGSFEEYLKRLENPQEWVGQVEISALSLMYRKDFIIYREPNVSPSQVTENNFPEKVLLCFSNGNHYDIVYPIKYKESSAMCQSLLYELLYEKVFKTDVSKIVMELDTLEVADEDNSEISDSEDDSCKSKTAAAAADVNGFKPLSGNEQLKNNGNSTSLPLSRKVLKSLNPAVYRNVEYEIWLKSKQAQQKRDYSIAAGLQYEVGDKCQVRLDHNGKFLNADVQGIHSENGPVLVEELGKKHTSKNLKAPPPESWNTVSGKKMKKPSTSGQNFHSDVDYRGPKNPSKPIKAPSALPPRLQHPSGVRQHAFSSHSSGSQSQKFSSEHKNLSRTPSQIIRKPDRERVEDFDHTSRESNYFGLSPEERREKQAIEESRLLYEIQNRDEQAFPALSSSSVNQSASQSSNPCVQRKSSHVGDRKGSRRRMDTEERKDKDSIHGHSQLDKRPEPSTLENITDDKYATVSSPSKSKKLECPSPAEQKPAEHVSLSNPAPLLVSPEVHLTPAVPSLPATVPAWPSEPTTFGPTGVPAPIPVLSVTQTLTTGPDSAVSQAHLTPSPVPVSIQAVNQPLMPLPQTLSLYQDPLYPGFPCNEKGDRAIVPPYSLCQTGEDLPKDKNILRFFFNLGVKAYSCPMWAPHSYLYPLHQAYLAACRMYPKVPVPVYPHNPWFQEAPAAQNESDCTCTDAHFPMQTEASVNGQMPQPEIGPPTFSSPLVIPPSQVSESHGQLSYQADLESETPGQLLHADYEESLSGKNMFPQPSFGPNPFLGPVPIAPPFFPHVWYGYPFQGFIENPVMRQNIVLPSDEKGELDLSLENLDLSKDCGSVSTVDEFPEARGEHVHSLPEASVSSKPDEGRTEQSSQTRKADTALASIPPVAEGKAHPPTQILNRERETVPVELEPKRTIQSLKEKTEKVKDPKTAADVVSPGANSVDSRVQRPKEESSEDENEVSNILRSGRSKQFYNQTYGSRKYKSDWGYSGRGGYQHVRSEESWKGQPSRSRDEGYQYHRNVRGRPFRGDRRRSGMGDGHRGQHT
# How it was run: as §1
# [9] = target: T5, OTUD5 (UniProt Q96G74)
# T5 sequence (whole entry): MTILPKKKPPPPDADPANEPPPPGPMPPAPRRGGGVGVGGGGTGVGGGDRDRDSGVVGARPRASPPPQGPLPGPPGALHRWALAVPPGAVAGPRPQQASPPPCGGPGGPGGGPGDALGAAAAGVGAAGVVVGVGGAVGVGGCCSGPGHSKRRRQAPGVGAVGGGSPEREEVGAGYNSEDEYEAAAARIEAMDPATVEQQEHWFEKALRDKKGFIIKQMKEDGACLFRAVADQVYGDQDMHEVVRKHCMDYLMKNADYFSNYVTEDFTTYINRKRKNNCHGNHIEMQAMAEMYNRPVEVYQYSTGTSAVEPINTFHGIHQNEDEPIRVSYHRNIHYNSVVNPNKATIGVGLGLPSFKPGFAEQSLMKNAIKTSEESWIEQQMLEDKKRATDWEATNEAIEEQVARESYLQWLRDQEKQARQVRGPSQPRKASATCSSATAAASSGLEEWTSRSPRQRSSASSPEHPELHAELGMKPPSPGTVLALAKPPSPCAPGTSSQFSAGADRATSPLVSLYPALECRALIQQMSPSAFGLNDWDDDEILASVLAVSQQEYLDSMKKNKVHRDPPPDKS
# How it was run: as §1
# EIF3F, sequence (O00303 whole entry): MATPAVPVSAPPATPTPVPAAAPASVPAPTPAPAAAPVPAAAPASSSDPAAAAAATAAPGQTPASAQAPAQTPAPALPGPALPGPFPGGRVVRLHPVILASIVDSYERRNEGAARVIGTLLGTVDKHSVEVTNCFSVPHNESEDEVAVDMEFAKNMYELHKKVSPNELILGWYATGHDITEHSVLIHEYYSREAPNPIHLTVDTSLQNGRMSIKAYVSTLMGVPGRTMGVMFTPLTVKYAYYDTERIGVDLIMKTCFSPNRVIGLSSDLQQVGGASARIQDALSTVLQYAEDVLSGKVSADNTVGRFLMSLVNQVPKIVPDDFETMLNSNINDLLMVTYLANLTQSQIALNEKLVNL
# ATXN3, sequence (P54252 whole entry): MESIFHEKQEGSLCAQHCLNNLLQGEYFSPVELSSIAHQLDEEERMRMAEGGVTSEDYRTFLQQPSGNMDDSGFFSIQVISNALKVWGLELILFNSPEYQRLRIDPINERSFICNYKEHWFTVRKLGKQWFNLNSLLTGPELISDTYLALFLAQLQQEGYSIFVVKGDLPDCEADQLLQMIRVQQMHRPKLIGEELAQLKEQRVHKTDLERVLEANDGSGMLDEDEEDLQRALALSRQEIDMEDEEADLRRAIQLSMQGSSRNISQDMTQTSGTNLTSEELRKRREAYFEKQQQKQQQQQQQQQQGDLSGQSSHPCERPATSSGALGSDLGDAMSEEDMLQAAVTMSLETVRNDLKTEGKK
# EIF3H, sequence (O15372 whole entry): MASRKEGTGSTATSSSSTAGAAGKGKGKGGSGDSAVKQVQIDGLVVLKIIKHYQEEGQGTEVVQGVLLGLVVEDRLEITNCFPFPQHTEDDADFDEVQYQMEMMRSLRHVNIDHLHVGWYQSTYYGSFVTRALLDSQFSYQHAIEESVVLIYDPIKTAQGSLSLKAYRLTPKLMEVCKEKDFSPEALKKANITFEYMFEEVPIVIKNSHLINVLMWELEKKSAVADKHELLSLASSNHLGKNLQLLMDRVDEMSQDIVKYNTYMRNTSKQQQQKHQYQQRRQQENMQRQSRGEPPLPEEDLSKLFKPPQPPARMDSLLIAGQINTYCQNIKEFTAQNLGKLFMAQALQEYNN
# OTUB1, sequence (Q96FW1 whole entry): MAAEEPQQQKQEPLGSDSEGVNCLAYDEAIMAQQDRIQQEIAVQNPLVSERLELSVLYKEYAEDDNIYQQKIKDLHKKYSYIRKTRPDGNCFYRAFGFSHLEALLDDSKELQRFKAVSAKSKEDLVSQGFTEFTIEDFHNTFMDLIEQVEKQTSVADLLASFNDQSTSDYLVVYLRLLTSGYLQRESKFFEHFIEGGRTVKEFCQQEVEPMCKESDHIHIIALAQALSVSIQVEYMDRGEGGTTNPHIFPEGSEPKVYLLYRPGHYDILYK
compound,measurement,setting,value
Cc1nc(-c2cccc(NC(=O)CCl)c2)cs1,log2 ratio of Biotin-Ahx-Ub-VS probe labelling,[1],0.3
same,log2 ratio of Biotin-Ahx-Ub-VS probe labelling,[2],-0.742
same,log2 ratio of Biotin-Ahx-Ub-VS probe labelling,[3],-3.5 (active)
same,log2 ratio of Biotin-Ahx-Ub-VS probe labelling,[4],-0.303
same,log2 ratio of Biotin-Ahx-Ub-VS probe labelling,[5],0.167
same,log2 ratio of Biotin-Ahx-Ub-VS probe labelling,[6],0.000667
same,log2 ratio of Biotin-Ahx-Ub-VS probe labelling,[7],-0.0946
same,log2 ratio of Biotin-Ahx-Ub-VS probe labelling,[8],-0.305
same,log2 ratio of Biotin-Ahx-Ub-VS probe labelling,[9],-0.539
